Bioassay records (PubChem BioAssay)
SW480 rerep: DNA re-replication induction in SW480 cells. Potency, µM (series often up to 46.1 µM), actives largely listed as activators. 340,000 tested, 1.8% active. SW480 DNA re-replication, Hoechst DNA content imaging, 48 h; note: nearly all actives have a fitted effect of over 55% in size
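SW480 cells exposed to compounds for 48 hr at 37 C, 5% CO2, then Hoechst-stained 40 min. Nuclear DNA content imaged by fluorescence scanning (405 nm excitation, 500-530 nm emission); re-replication scored as increased high-intensity nuclei.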
RGS4 inh: human RGS4 inhibition. AID 504845. P49798. Potency, µM (series often up to 114 µM), hits mostly inhibitors. Transcreener GDP fluorescence polarization, RGS4-accelerated GTP hydrolysis. 390,000 tested, 0.039% active; note: nearly all actives have a fitted effect of over 75% in size
Target sequence (P49798 whole entry, looked up): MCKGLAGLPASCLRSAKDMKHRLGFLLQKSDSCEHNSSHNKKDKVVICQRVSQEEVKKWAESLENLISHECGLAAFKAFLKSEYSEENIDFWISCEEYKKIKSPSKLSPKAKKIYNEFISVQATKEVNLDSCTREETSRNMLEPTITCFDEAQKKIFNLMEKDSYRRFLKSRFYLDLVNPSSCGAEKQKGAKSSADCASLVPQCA
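MLSMR compounds (23 nl, pin-transferred) preincubated 10 min at room temperature with a 500nM (2x) first reagent, then RGS4 at 900nM (2x) plus Transcreener GDP mix added; fluorescence polarization (620/688 nm) read before and after 90 min at 30 °C.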
KB-V1 MDR tox: KB-V1 MDR subline cytotoxicity | KB-V1 MDR cells viability, CellTiter-Glo, 72 h | Potency, µM (titrated, usually from 46.1 µM), most hits filed as cytotoxic | 400,000 tested, 3.4% active | AID 1347076; note: nearly all actives have a fitted effect of over 60% in size
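Cells of the MDR subline KB-V1 are plated, dosed with compound at multiple concentrations, and incubated 72 h at 37 degrees C; CellTiter-Glo is then added and luminescence read after 10 min.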
MCF10A rerep: DNA re-replication induction in MCF 10a cells; MCF 10A DNA re-replication, Hoechst nuclear intensity, 48 h; Potency, µM (series often up to 46.1 µM), usual class: activators; 350,000 tested, 2.9% active; AID 624296; note: nearly all actives have a fitted effect of over 50% in size
KB-3-1 cytotox: KB-3-1 parental cell cytotoxicity. KB-3-1 viability, CellTiter-Glo ATP luminescence, 72 h. AID 1347075. Potency, µM (titrated, usually from 46.1 µM), usual class: cytotoxic. 400,000 tested, 1.4% active; note: nearly all actives have a fitted effect of over 60% in size
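Parental KB-3-1 viability, qHTS format: 72 h compound exposure, 37 °C; CellTiter-Glo; media-only wells and DMSO plates as controls; concentration-effect fits on corrected data.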
PTAP TSG101 blk: blocks PTAP/TSG101 interaction to inhibit HIV-1 budding; Q99816; Fluorescence polarization, FITC-PTAP peptide / Tsg101 binding; Potency, µM (doses to about 115 µM), hits mostly inhibitors; 340,000 tested, under 10 active; AID 493005; active = well fitted inhibition curve with a large enough effect in the main read-out, with a control signal flat, not every such curve was filed as active; inconclusive = small, poorly fitted or top-dose-only effect, or effect the other way, or a change in a side signal; inactive = no such curve, though single readings can be large or run the other way
Target sequence (Q99816 whole entry, looked up): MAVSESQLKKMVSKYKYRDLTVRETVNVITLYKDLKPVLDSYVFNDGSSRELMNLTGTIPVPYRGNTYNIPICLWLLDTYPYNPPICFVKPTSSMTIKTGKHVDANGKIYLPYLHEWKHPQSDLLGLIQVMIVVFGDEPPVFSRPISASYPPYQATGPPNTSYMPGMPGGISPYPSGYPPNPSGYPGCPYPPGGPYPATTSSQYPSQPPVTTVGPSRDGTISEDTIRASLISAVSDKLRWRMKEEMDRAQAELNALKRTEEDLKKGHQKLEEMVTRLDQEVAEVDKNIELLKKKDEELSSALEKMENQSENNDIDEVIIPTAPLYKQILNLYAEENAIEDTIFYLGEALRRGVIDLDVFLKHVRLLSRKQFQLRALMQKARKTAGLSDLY
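Fluorescence polarization binding of Tsg101 binding domain (10 uM final) to FITC-labeled PTAP peptide (50 nM final) in HEPES pH 7.5 buffer with NaCl, Tween 20, EDTA, TCEP. Compounds added before peptide; binding 20 min at RT.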
Hits are given with their value; 0 = inactive; ? = inconclusive; - = not tested or not shown; [ ] = dose if it differs, or a comment. The list is not random: actives were taken first. Their share in the collection is about 6.6%. Unless noted, calls come from the whole dose curve; as a rule, active = well fitted curve in the direction sought with a large enough effect; inconclusive = small, poorly fitted or top-dose-only effect, or another doubt; inactive = no such curve, though single readings can be large; an effect the other way counts as inactive or inconclusive.

SMILES	SW480 rerep	RGS4 inh	KB-V1 MDR tox	MCF10A rerep	KB-3-1 cytotox	PTAP TSG101 blk
CSCC[C@H](NC(=O)[C@H](Cc1ccccc1)NC[C@@H](NC[C@@H](N)CS)C(C)C)C(=O)O	-	0	-	-	-	-
CCn1ccc2cc(S(=O)(=O)N3CCCN(C(=O)Nc4cccc(Cl)c4)CC3)ccc21	-	0	10µM	-	?	-
Nc1ncc(Br)cc1S(=O)(=O)NCCC(=O)N1CCN(c2ccccn2)CC1	0	0	0	0	0	0
COCCNC(=O)c1cccc(OC2CCN(C(C)COc3ccccc3)CC2)c1 (centres undefined)	0	0	0	1.8µM	0	0
CCOc1ccc(-c2cc(NC(=O)Nc3ccccc3Cl)c(C(=O)OC)s2)cc1	-	0	0	-	0	-
COc1ccc(C2CC(=O)NC(NC(=O)c3ccc(Br)cc3)=N2)c(OC)c1OC (centres undefined)	-	0	-	-	-	-
CCc1cccc(NC(=O)c2ccc(Cn3nc(C)cc3C)o2)c1	0	0	15µM	0	0	0
CN1C(=O)/C(=C/c2cccc(Cl)c2)Sc2ccc(C(=O)N3CCOCC3)cc21	?	0	0	21µM	0	0
Cc1ccc(-c2cc(=O)c3ccccc3[nH]2)cc1	?	0	?	13µM	?	0
COc1cccc(CNC(=O)COC(=O)c2nc(Cl)c(Cl)c(Cl)c2Cl)c1	12µM	0	0	7.3µM	?	0
Cc1c(CCNC(=O)C(C)(C)C)sc2nc(-c3ccc(F)cc3)nn12	-	0	-	-	-	-
CN1CCc2c(sc(NC(=O)c3ccc([N+](=O)[O-])o3)c2C(N)=O)C1	1.5µM	0	?	?	?	0
N#C/C(=C/c1ccc(N2CCCC2)c([N+](=O)[O-])c1)c1nc2ccccc2[nH]1	0	0	0	0	0	0
O=C(NCC(c1ccc2c(c1)OCO2)N1CCOCC1)c1ccc(F)cc1 (centres undefined)	-	0	0	-	0	-
CC(C)c1ccc(NC(=O)c2ccc3oc(=O)c(S(=O)(=O)c4ccc(F)cc4)cc3c2)cc1	-	0	0	-	0	-
C#CCN1C=C(C(=O)OCC)C(C)NS1(=O)=O (centres undefined)	0	0	0	0	0	0
CCCc1nn2c(=O)cc(COC(=O)c3cccc(NC(=O)c4ccc(OCC)cc4)c3)nc2s1	-	0	-	-	-	-
Cc1ccc(-c2ccc(/C=C3\SC(N4CCOCC4)=NC3=O)o2)cc1	18µM	?	0	23µM	0	0
COc1ccccc1NC(=S)N=Nc1c(O)[nH]c2ccc(Br)cc12	0	0	?	?	2.3µM	0
O=C(O)c1ccc(NC(=S)NC(NC(=O)c2ccco2)C(Cl)(Cl)Cl)cc1 (centres undefined)	0	0	0	0	0	0
CCCCC1(CC(=O)OCC)C(=O)N(c2ccccc2)N(c2ccccc2)C1=O	0	0	4.6µM	0	0	0
Cc1ccc(NC(=S)N/N=C/c2c(Cl)cccc2Cl)c(C)c1	1.3µM	0	1.2µM	1.5µM	0.58µM	0
CC(C)c1ccc(C(O)P(=O)(OC2CCCCC2)OC2CCCCC2)cc1 (centres undefined)	?	0	?	20.6µM	?	0
Cc1nc2c(sc(=S)n2Cc2ccco2)c(=O)n1CC(=O)Nc1ccc(F)cc1	0	0	0	0	0	0
Cc1ccc(NC(=S)N/N=C/c2ccc(OCCC(C)C)cc2)c(C)c1	0	0	16µM	?	0	0
SMILES	SW480 rerep	RGS4 inh	KB-V1 MDR tox	MCF10A rerep	KB-3-1 cytotox	PTAP TSG101 blk
S=C(NC1CCCC1)N1CCN(c2ccccn2)CC1	0	0	20.6µM	0	0	0
Cc1cccc2cc(CN(CC3CCCO3)C(=S)Nc3ccccc3)c(=O)[nH]c12 (centres undefined)	0	0	3.7µM	?	0	0
CCn1c(SCc2nc3ccccc3[nH]2)nnc1-c1cccs1	0	0	8.2µM	0	0	0
COc1ccc2nc(N=Nc3ccc(N(C)C)cc3)sc2c1	0	0	?	0	13µM	0
CC(C)CCn1c(=O)c2sccc2n2c(CCCC(=O)Nc3ccc(C(C)C)cc3)nnc12	-	0	-	-	-	-
Cc1cc(C)n2nc(SCc3nnc(SCc4ccccc4C)s3)nc2n1	0	0	20.6µM	0	0	0
CCOc1ccccc1NC(=O)C(CC(C)C)NS(=O)(=O)c1ccc2c(c1)CCN2C(C)=O (centres undefined)	-	0	0	-	0	-
CC(=O)Nc1ccccc1OCC(=O)NC(C)c1ccccc1 (centres undefined)	0	0	0	0	0	0
COc1ccc(/C=N/NC(=O)Nc2cccc3nsnc23)c(OC)c1	?	0	0	?	0	0
COc1ccc(Br)c2c1-c1nc(NC(=O)c3ccc(F)cc3)sc1C2	-	0	0	-	0	-
CSc1cccc(NC(=O)c2ccc(CN3CCc4ccccc4C3)cc2)c1	?	0	?	?	?	0
COc1ccc(C(CCN2CCCCC2)c2c(OC)cc(OC)c3c(-c4ccccc4)cc(=O)oc23)cc1 (centres undefined)	1.6µM	0	0	?	?	0
O=S(=O)(c1ccccc1)N(CC1CO1)c1ccccc1 (centres undefined)	0	0	0	0	0	0
COc1ccc(-n2c(CNc3ccc(C)cc3)nnc2SCC(=O)Nc2nc(-c3ccccc3)cs2)cc1	?	0	0	14.6µM	0	0
CCOC(=O)COc1ccc(S(=O)(=O)NCc2ccncc2)cc1	0	0	0	0	?	0
Cc1ccc(S(=O)(=O)N2CCC(c3ccncc3)CC2)c(C)c1	-	0	0	-	20.6µM	-
Cc1ccc(C(=O)OCC(=O)NNC(=O)c2cccs2)c(O)c1	18.4µM	0	0	0	0	0
Cc1cccn2c(=O)c3cc(C(=O)NCCN4CCOCC4)c(=N)n(CCCN4CCOCC4)c3nc12	1.2µM	0	0	?	0	0
Oc1nc(Nc2ccccc2)sc1/C=C1\C=Nc2ccccc21	0	0	0	21µM	0	0
CC1=C(C(=O)Nc2cc(Cl)ccc2C)C(c2ccco2)n2ncnc2N1 (centres undefined)	-	0	0	-	0	-
COc1ccccc1Cc1nc2ccccc2nc1SCC(=O)NCc1ccccc1Cl	-	0	-	-	-	-
CCOC(=O)N1CCN(CC(=O)Nc2nc3ccccc3s2)CC1	0	0	12µM	0	0	0
COc1ccc2[nH]c(=O)c(CN(Cc3cccs3)C(=S)Nc3cccc(C)c3)cc2c1	-	0	?	?	0	0
Cc1cccc(C)c1NC1=NC2(CCCCC2)N=C(N)N1	0	0	0	0	0	0
Cc1ccc2cc(C)c3nnc(SCC(=O)Nc4nc5c(s4)CCCC5)n3c2c1C	?	0	18.4µM	?	0	0
Fc1cc2[nH]c(=S)[nH]c2c(Br)c1N1CCSCC1	0	0	?	0	2.1µM	0
COC(=O)c1c(-c2ccc(F)cc2)csc1NC(=O)C1CCCO1 (centres undefined)	?	0	?	?	0	0
COc1cc(CN(C(=O)COc2ccc(Br)cc2)c2ccccn2)cc(OC)c1OC	-	0	0	-	0	-
